In PubChem BioAssay (EPA / NIEHS) one finds outcome and AC50 data, which are given here for 21 compounds.

Records with an inconclusive call do not appear. Active and inactive are the calls of the source. How the source made its calls: active means hit-call score of the fitted dose curve at least 0.9, where 1 is the maximum; inconclusive means response in the unintended direction; inactive means score below 0.9.

Sequence of human Serotonin, 5-Hydroxytryptamine Receptor 3 (5HT3), HTR3A (gene 3359) (P46098 whole entry, looked up): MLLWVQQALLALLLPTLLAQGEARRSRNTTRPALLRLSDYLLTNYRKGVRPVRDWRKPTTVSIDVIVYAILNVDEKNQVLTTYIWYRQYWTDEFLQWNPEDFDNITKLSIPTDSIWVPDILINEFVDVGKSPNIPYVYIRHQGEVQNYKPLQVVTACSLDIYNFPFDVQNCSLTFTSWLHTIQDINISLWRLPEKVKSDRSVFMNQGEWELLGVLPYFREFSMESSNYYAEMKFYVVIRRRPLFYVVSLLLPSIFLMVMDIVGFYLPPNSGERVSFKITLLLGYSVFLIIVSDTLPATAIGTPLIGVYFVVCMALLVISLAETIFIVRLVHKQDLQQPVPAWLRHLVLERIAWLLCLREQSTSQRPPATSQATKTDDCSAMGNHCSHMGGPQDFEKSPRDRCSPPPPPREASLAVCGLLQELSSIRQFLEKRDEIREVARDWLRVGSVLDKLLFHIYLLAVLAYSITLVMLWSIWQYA
Sequence of rat Thyrotropin Releasing Hormone Receptor (TRH), Trhr (gene 25570) (Q01717 whole entry, looked up): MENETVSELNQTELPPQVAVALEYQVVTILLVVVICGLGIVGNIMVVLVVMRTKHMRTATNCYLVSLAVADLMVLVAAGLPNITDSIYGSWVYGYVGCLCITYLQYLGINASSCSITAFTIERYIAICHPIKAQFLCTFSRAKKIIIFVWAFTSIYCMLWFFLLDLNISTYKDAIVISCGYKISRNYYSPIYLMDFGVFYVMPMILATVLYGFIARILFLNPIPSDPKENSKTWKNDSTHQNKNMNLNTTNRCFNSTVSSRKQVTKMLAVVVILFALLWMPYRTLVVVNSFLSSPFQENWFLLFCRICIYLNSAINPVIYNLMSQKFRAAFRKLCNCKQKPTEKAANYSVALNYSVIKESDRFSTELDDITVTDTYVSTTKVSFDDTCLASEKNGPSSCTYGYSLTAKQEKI
Sequence of rat Glutamate, AMPA Site (AMPA), Gria1 (gene 50592) (P19490 whole entry, looked up): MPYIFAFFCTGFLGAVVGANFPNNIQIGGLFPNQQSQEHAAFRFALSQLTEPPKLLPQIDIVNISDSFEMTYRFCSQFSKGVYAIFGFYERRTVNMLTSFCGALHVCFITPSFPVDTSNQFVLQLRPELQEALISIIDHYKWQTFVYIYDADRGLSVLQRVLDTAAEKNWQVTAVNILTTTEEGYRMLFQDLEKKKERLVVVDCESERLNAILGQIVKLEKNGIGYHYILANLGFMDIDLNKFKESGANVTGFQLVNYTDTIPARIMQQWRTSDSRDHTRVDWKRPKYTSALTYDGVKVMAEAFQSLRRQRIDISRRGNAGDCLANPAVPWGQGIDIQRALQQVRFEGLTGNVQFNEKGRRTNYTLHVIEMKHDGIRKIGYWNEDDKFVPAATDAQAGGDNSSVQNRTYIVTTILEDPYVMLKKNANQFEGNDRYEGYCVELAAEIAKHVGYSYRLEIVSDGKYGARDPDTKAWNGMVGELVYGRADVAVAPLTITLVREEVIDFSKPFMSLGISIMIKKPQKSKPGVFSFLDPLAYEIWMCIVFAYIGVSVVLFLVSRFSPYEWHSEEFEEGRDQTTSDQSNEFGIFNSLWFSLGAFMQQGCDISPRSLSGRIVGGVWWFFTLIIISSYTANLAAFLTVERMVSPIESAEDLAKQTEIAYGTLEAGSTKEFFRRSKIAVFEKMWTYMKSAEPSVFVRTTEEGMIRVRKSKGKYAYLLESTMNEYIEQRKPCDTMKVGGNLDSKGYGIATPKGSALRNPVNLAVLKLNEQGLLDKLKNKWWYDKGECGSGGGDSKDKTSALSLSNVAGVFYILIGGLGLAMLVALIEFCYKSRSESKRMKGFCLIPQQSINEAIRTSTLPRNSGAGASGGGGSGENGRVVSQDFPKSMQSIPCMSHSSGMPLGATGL

The target of the first experiment is rat Vasopressin 1 Receptor (V1), Avpr1a (gene 25107) (UniProt P30560). Kind of experiment: NVS_GPCR_rV1: NovaScreen (NVS) G Protein-Coupled Receptor Assay for rat Vasopressin 1 Receptor (V1) (AID 2283316). The method in brief: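 Concentration-response up to 50 uM for chemicals passing a threshold such as 30% inhibition in an initial duplicate 25 uM screen. Displacement of radioligand from rat liver membranes measured after 1.5 h by filtration and scintillation.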
Sequence of rat Vasopressin 1 Receptor (V1), Avpr1a (gene 25107) (P30560 whole entry, looked up): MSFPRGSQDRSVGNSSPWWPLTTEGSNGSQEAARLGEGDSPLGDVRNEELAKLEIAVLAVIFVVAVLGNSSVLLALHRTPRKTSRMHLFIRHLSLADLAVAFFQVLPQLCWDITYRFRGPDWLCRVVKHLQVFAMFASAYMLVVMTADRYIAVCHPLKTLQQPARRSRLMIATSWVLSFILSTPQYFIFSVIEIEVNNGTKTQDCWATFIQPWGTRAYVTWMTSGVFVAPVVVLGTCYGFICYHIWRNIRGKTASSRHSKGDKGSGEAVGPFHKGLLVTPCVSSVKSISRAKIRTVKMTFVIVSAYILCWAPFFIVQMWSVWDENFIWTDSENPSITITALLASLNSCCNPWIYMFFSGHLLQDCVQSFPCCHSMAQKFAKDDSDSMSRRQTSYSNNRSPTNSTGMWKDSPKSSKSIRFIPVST
As for `CC(C)c1cccc(C(C)C)c1NC(=O)NS(=O)(=O)c1cc(C(C)(C)O)co1`, the result was inactive.

For `CO[C@@H]1COCC[C@@H]1N[C@@H]1CC[C@@](C(=O)N2CCc3ncc(C(F)(F)F)cc3C2)(C(C)C)C1`, the compound was called inactive.

For `CC(=O)O`, the outcome was inactive.

For `CCc1cc(C2=C(C(=O)O)N(c3ccccc3C(F)(F)F)S(=O)(=O)c3ccccc32)cc2c1OCO2`, the concentration at half-maximal activity (AC50) is 25 µM (active).

Another experiment deals with Sodium channel protein type 1 subunit alpha (Rattus norvegicus) (UniProt P04774). Nature of the experiment: NVS_IC_rNaCh_site2: NovaScreen (NVS) Ion Channel Assay for rat Sodium Channel, Site 2 (NaCh) (AID 2283322).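 Further: hit means loss of radioligand binding signal relative to DMSO so AC50 marks displacement.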 The method in brief: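 Initial duplicate single-point testing at 25 uM, followed by concentration-response runs for actives. Binding of radioligand to rat forebrain membranes quantified after 1 h via filter-based radiodetection.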
Turning to `Cn1cnc2c1c(=O)[nH]c(=O)n2C`, the compound was called inactive.

Take `O=C1NC(=O)C(c2ccccc2)(c2ccccc2)N1`: the call was inactive.

As for `CO[C@@H]1COCC[C@@H]1N[C@@H]1CC[C@@](C(=O)N2CCc3ncc(C(F)(F)F)cc3C2)(C(C)C)C1`, the AC50 was 9.94 µM (active).

Turning to `CCCCC(CC)COP(=O)(OCC(CC)CCCC)OCC(CC)CCCC` (stereo not drawn), the result was inactive.

For the compound `CCCCC(CC)COC(=O)CCCCCCCC(=O)OCC(CC)CCCC` (stereo not drawn), the call was inactive.

Another experiment has as its target rat Glutamate, AMPA Site (AMPA), Gria1 (gene 50592) (UniProt P19490). Kind of experiment: NVS_LGIC_rAMPA: NovaScreen (NVS) Ligand-Gated Ion Channel Assay for rat Glutamate, AMPA Site (AMPA) (AID 2283324). In a few lines:
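Screening at 25 uM in duplicate preceded concentration series reaching 50 uM for qualifying compounds. Radioligand displacement on rat forebrain membranes, 1 h, filter-based scintillation readout; reduced binding relative to DMSO.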
For the compound `CC(C)NCC(O)c1ccc(O)c(O)c1` (stereo not drawn), the compound was called inactive.

As to `O=Cc1ccccc1C=O`, the half-maximal activity concentration (AC50) was 13.5 µM (active).

In the case of `CCCCC(CC)COP(=O)(OCC(CC)CCCC)OCC(CC)CCCC` (stereo not drawn), the call was inactive.

The next experiment concerns the target human Serotonin, 5-Hydroxytryptamine Receptor 3 (5HT3), HTR3A (gene 3359) (UniProt P46098). Nature of the experiment: NVS_LGIC_h5HT3: NovaScreen (NVS) Ligand-Gated Ion Channel Assay for human Serotonin, 5-Hydroxytryptamine Receptor 3 (5HT3) (AID 2283325). As to the method: NVS_LGIC_h5HT3 is a biochemical, single-readout assay that uses extracted gene-proteins from HEK293 in a cell-free assay. Measurements were taken 1 hour after chemical dosing in a 96-well plate.NVS_LGIC_h5HT3 is one of one assay component(s) measured or calculated from the NVS_LGIC_h5HT3 assay. It is designed to make measurements of radioligand binding, a form of binding reporter, as detected with scintillation counting signals by Filter-based radiodetection technology.Data from the assay component NVS_LGIC_h5HT3 was analyzed into 1 assay endpoint. This assay endpoint, NVS_LGIC_h5HT3, was analyzed in the positive analysis fitting direction relative to DMSO as the negative control and baseline of activity. Using a type of binding reporter, loss-of-signal activity can be used to understand changes in the binding as they relate to the gene HTR3A. Furthermore, this assay endpoint can be referred to as a primary readout, because the performed assay has only produced 1 assay endpoint. To generalize the intended target to other relatable targets, this assay endpoint is annotated to the ion channel intended target family, where the subfamily is ligand-gated ion channel.
(§1) Binding assays used specific radioligands (tritiated, iodinated) with non-radioactive competitive displacement ligands in agonist or antagonist protocols (as indicated) and various reference compounds and inhibitors to titrate specific binding to receptors and transporters. Most enzyme assays (CYPs, kinases, phosphatases, proteases, HDACs) used recombinant protein and specific substrates (fluorescence mostly, some colorimetric and radioactive) and inhibitors, followed by a biochemical separation of substrate and product. All assays for the biochemical HTS were initially run in duplicate at a single concentration (10 uM for CYP450 assays and 25 uM for all others). Assay-chemical combinations meeting a pre-defined threshold (e.g., 30% inhibition and other criteria defined below) were then run in singleton concentration-response format with maximum concentration of 20 uM for CYPs and 50 uM for all others. Each assay was run with positive and negative controls, and concurrent controls on every plate. The follow-up (secondary) screen tested active chemical-pairs in concentration series, as well as a few additional assays not tested in the primary screen, some selected negative inactives, and several cases re-run in the concentration series for confirmatory purposes.
`Cc1cn([C@H]2C=C[C@@H](CO)O2)c(=O)[nH]c1=O`: the AC50 is 8.81 µM (active).

For the compound `CCCCCCCCCCCCCCOS(=O)(=O)O`, the AC50 was 25 µM (active).

Take `C/C=C/C=C/C(=O)O`: the compound was called inactive.

Take `OCC(O)CO`: the AC50 was 25 µM (active).

Another experiment has as its target rat Thyrotropin Releasing Hormone Receptor (TRH), Trhr (gene 25570) (UniProt Q01717). Nature of the experiment: NVS_GPCR_rTRH: NovaScreen (NVS) G Protein-Coupled Receptor Assay for rat Thyrotropin Releasing Hormone Receptor (TRH) (AID 2283329).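 Further: hit means lower bound tracer signal versus DMSO baseline.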 As to the method:
NVS_GPCR_rTRH is a biochemical, single-readout assay that uses extracted gene-proteins from Rat forebrain membranes in a tissue-based cell-free assay. Measurements were taken 4 hours after chemical dosing in a 48-well plate.NVS_GPCR_rTRH is one of one assay component(s) measured or calculated from the NVS_GPCR_rTRH assay. It is designed to make measurements of radioligand binding, a form of binding reporter, as detected with scintillation counting signals by Filter-based radiodetection technology.Data from the assay component NVS_GPCR_rTRH was analyzed into 1 assay endpoint. This assay endpoint, NVS_GPCR_rTRH, was analyzed in the positive analysis fitting direction relative to DMSO as the negative control and baseline of activity. Using a type of binding reporter, loss-of-signal activity can be used to understand changes in the binding as they relate to the gene Trhr. Furthermore, this assay endpoint can be referred to as a primary readout, because the performed assay has only produced 1 assay endpoint. To generalize the intended target to other relatable targets, this assay endpoint is annotated to the gpcr intended target family, where the subfamily is rhodopsin-like receptor.
as §1, with “Assay-chemical combinations meeting a pre-defined threshold (e.g., 30% inhibition and other criteria defined below) were then run in singleton concentration-response format with maximum concentration of 20 uM for CYPs and 50 uM for all others.” left out
On to `Cc1cc(Cc2ccc(N)c(C)c2)ccc1N`, for which the call was inactive.

For the compound `CC(=O)[C@@]1(O)CC[C@H]2[C@@H]3CCC4=CC(=O)CC[C@]4(C)[C@H]3CC[C@@]21C`, the result was inactive.

`O=C(O)CN(CC(=O)O)CC(=O)O`: the concentration at half-maximal activity (AC50) is 5.7 µM (active).

For the compound `O=C1CCCCC1`, the compound was classed as inactive.

As for `C#CC(O)C(CC)CCCC` (stereo not drawn), the compound was called inactive.

As for `O=[Si]=O`, the compound was classed as inactive.

For the compound `CS(=O)(=O)c1ccc([C@@H](C[C@H]2CCC(=O)C2)C(=O)Nc2cnccn2)cc1Cl`, the compound was classed as inactive.
